Screening data: PubChem, National Center for Advancing Translational Sciences (NCATS)
12-LOX inh: ALOX12 (human) lipoxygenase inhibition; 580,000 tested, 1.1% active; purified 12hLO, xylenol orange hydroperoxide absorbance; Potency, µM (top dose mostly 108 µM), actives largely listed as inhibitors
Target sequence (P18054 whole entry, looked up): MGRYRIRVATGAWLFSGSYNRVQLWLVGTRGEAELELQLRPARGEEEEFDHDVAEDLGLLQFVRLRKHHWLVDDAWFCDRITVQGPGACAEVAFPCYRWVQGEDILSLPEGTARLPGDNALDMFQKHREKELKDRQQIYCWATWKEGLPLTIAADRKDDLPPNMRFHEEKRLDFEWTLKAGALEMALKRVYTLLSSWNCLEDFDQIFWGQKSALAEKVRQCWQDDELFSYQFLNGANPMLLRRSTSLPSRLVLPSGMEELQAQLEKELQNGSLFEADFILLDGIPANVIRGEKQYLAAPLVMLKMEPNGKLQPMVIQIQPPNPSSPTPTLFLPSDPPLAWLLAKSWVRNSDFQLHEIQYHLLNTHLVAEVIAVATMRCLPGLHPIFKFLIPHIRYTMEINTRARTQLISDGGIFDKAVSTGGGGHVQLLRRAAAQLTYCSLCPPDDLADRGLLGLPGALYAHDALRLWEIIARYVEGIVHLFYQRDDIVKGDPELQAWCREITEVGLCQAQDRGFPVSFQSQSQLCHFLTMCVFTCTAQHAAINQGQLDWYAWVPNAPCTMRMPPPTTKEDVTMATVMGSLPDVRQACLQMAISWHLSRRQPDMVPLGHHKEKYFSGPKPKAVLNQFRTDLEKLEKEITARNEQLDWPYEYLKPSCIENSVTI
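Hydroperoxide product was detected by ferrous iron/xylenol orange as the 573 to 405 nm absorbance ratio. Arachidonic acid at 40 uM (final) was turned over for 30 min at room temperature by 150 nM human 12hLO, pH 7.0 Hepes buffer, after 15 min compound preincubation.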
TDP1 cell noCPT: qHTS for Inhibitors of human tyrosyl-DNA phosphodiesterase 1 (TDP1): qHTS in cells in absence of CPT; DT40 Tdp1-/- hTDP1 cells, no CPT, ATP luminescence, 48 h; Potency, µM (top dose mostly 46.2 µM), hits mostly inhibitors; 420,000 tested, 15% active; note: nearly all actives have a fitted effect of over 55% in size
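Growth of hTDP1-complemented DT40 Tdp1-knockout cells is measured by ATP luminescence after at least 48 hr compound exposure at 37 °C, with DMSO substituting for the 20 nM CPT used in the parallel screen.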
HT1080 IDH1KD tx: toxicity to HT-1080 IDH1 knockdown cells (counter line); HT-1080 IDH1 knockdown viability, ATP luminescence, 48 h; Potency, µM (series often up to 46.1 µM), usual class: cytotoxic; 360,000 tested, 2% active; AID 686971
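IDH1KD HT-1080 cells, 750/well, RPMI + 5% FBS; compound pinned after 2 h settling; 48 h, 37 °C; CellTiter-Glo luminescence; % activity normalised to DMSO and no-cell wells; curves fitted, classed by r2 and efficacy.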
HT1080-NT tox: kills 2HG-producing HT-1080-NT fibrosarcoma cells; HT-1080-NT fibrosarcoma viability, CellTiter-Glo ATP luminescence, 48 h; 360,000 tested, 1.6% active; Potency, µM (titrated, usually from 46.1 µM), usual class: cytotoxic;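 note: NT is the 2HG producing partner of a matched IDH1 knockdown line; nearly all actives have a fitted effect of over 55% in size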
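HT-1080-NT; 750 cells/well; 5% FBS RPMI; 48 h compound, 37 degrees C; CellTiter-Glo luminescence; curve fitting and curve-class assignment.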
TDP1 cell CPT: growth inhibition of DT40 Tdp1-/-;hTDP1 cells with camptothecin (screen for TDP1 inhibitors); chicken DT40 Tdp1-/-;hTDP1 cells + 20 nM CPT, ATP luminescence, 48 h; Potency, µM (series often up to 46.2 µM), usual class: inhibitors; 420,000 tested, 12% active; AID 686979; note: nearly all actives have a fitted effect of over 55% in size
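Chicken DT40 Tdp1-/- cells stably complemented with human TDP1 were seeded at 400 cells/well in medium containing 20 nM camptothecin, exposed to pin-transferred compounds, and grown at 37 °C for at least 48 hr. Viability was read as ATP luminescence.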
IL1B secr inh: blocks inflammasome-driven IL-1 beta release; THP-1 LPS/ATP IL-1B secretion, AlphaLISA, 16 h; active compounds read low; activity change, % at 57.5 µM; 360,000 tested, 4.7% active; in the data active = activity change below about -50%; inconclusive = mostly about -30% to -49%
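THP-1 cells pretreated 1 hr with compounds (up to 57.5 uM final), then stimulated with LPS (250 ng/mL final) plus ATP (1.25 mM final); secreted IL-1B measured by AlphaLISA after 16 hr, decreased signal indicating inhibition.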
A number is an active result. Many of the other results were omitted from the sample, so hits are more common in it than they were. Unless noted, calls come from the whole dose curve; as a rule, active = well fitted curve in the direction sought with a large enough effect; inconclusive = small, poorly fitted or top-dose-only effect, or another doubt; inactive = no such curve, though single readings can be large; an effect the other way counts as inactive or inconclusive.

What do the screens show for `O=C(CN1C(=O)CCC1=O)NNc1ccc2ccccc2c1`?
12-LOX inh: inconclusive; TDP1 cell noCPT: inactive; HT1080 IDH1KD tx: 2.3µM; HT1080-NT tox: 2.9µM; TDP1 cell CPT: inactive; IL1B secr inh: inactive

How did O=C(Nc1ccc(Cl)cc1)N1CCN(c2ccc3nnc(-c4ccc(F)cc4)n3n2)CC1 do in these assays?
12-LOX inh: inactive; TDP1 cell noCPT: 21µM; HT1080 IDH1KD tx: inconclusive; HT1080-NT tox: inactive; TDP1 cell CPT: inconclusive; IL1B secr inh: inactive

Results for COc1ccc(C2=CC(c3cccc(C)c3)n3nnnc3N2)cc1 (stereo unspecified) ?
12-LOX inh: inactive; TDP1 cell noCPT: 16.4µM; TDP1 cell CPT: inconclusive

How did O=C(CCCCn1c(=O)c2ccccc2n(Cc2ccccc2F)c1=O)NCc1ccccc1Cl do in these assays?
12-LOX inh: inconclusive; TDP1 cell noCPT: 5.2µM; TDP1 cell CPT: 8.2µM

What do the screens show for `CCOC(=O)C1=C(CN(C)Cc2ccccc2)NC(=O)NC1c1ccc(OC)cc1` (stereo unspecified)?
12-LOX inh: inactive; TDP1 cell noCPT: inconclusive; TDP1 cell CPT: inconclusive

Results for CCOP(=O)(OCC)c1nc(/C=C/c2ccccc2)oc1NCc1ccccc1 ?
12-LOX inh: inactive; TDP1 cell noCPT: inconclusive; HT1080 IDH1KD tx: inactive; HT1080-NT tox: inactive; TDP1 cell CPT: inconclusive; IL1B secr inh: -75

How did CCCNC(=O)C(C)n1nc(C)c2c(C)n(-c3ccccc3)nc2c1=O (stereo unspecified) do in these assays?
12-LOX inh: inactive; TDP1 cell noCPT: inactive; TDP1 cell CPT: inactive

How did Cc1cc(C)c2[nH]c(C)c(CN3CC4(C)CC3CC(C)(C)C4)c(=O)c2c1 (stereo unspecified) do in these assays?
12-LOX inh: inactive

Results for O=C(Cn1ccn2nc(-c3ccc(F)cc3)c(CO)c2c1=O)Nc1cccc(F)c1 ?
12-LOX inh: inactive

How did O=C(Cc1ccc(Cl)cc1)NCCS(=O)(=O)N1CCN(c2ccccc2F)CC1 do in these assays?
12-LOX inh: inconclusive; TDP1 cell noCPT: 5.8µM; HT1080 IDH1KD tx: inconclusive; HT1080-NT tox: inconclusive; TDP1 cell CPT: 5.2µM; IL1B secr inh: inactive

Results for COc1ccc(-c2noc(-c3cccn3CC(=O)N3CCOc4ccc(C)cc43)n2)cc1F ?
12-LOX inh: inactive

What do the screens show for `CCN1C(=O)C(=Cc2cccc(OC)c2Oc2ccc([N+](=O)[O-])cc2[N+](=O)[O-])SC1=S`?
12-LOX inh: inactive; TDP1 cell noCPT: 1.46µM; HT1080 IDH1KD tx: 3.26µM; HT1080-NT tox: 2.59µM; TDP1 cell CPT: 1.46µM; IL1B secr inh: -94.8

Results for COc1ccc(C(=O)N2CCN(c3cc(-c4cccs4)[nH]n3)CC2)c(C)c1 ?
12-LOX inh: inactive

Results for COc1ccc(-c2nc(C)c(C)cc2C#N)c2cccnc12 ?
12-LOX inh: inactive

How did CCOc1ccccc1NS(=O)(=O)c1ccc(-c2cnc(C3CC3)o2)cc1 do in these assays?
12-LOX inh: inactive; TDP1 cell noCPT: 0.0231µM; HT1080 IDH1KD tx: 0.206µM; HT1080-NT tox: 0.206µM; TDP1 cell CPT: 0.0082µM; IL1B secr inh: inactive

How did COc1ccc(Br)cc1C(=O)Nc1cccc(NC(=O)c2ccco2)c1 do in these assays?
12-LOX inh: inactive; TDP1 cell noCPT: 18µM; HT1080 IDH1KD tx: inactive; HT1080-NT tox: inactive; TDP1 cell CPT: inconclusive; IL1B secr inh: inactive

What do the screens show for `COCC(=O)N1CCC(Oc2nccnc2N2CCc3ccccc32)C1` (stereo unspecified)?
12-LOX inh: inactive

What do the screens show for `CCOc1ccccc1C1NC(=O)N(CC(=O)Nc2ccc(C(C)=O)cc2)C2=C1C(=O)OC2` (stereo unspecified)?
12-LOX inh: inactive

Results for COc1ccccc1N1CCN(C(=O)c2sc3ncnc(N4CCN(c5ccccn5)CC4)c3c2C)CC1 ?
TDP1 cell noCPT: 4.61µM; HT1080 IDH1KD tx: 29.1µM; HT1080-NT tox: 14.6µM; TDP1 cell CPT: 4.61µM; IL1B secr inh: -75.4

Results for COC(=O)Cn1c(CN2CCN(c3cc(Cl)ccc3C)CC2)nc2c1c(=O)[nH]c(=O)n2C ?
12-LOX inh: inactive

What do the screens show for `CCOC(=O)c1cccn1C1C(=O)N(Cc2ccc(Cl)nc2)c2c(F)cccc21` (stereo unspecified)?
12-LOX inh: 56.2µM

What do the screens show for `CCOc1ccc2c(n1)CCN(C(=O)Nc1cc(C)cc(C)c1)C2`?
12-LOX inh: inactive

How did COC(=O)C1=C(O)C2(C(=O)O)CC(C(=O)OC)=C(O)C(C(=O)O)(C1)C2 do in these assays?
12-LOX inh: inactive; TDP1 cell noCPT: 10µM; HT1080 IDH1KD tx: inactive; HT1080-NT tox: inactive; TDP1 cell CPT: inactive

What do the screens show for `COc1cc(F)ccc1-c1cc2c(nc1-c1ccccc1)nc(C(=O)NCCN(C)C)n2C`?
12-LOX inh: inactive

Results for CCOC(=O)c1ccc(Nc2c(-c3ccc(OC)cc3)nc3nc[nH]n23)cc1 ?
12-LOX inh: inactive; TDP1 cell noCPT: 23.1µM; TDP1 cell CPT: 20.6µM

Results for Cc1cccc(OCCN2CSC(=S)N(C)C2)c1 ?
12-LOX inh: inactive; TDP1 cell noCPT: 3.26µM; HT1080 IDH1KD tx: inconclusive; HT1080-NT tox: 18.4µM; TDP1 cell CPT: 4.61µM; IL1B secr inh: -96.1

What do the screens show for `Nc1ncc(-c2ccccc2)n1CC1CCCO1` (stereo unspecified)?
12-LOX inh: inactive; TDP1 cell noCPT: 18µM; HT1080 IDH1KD tx: inactive; HT1080-NT tox: inactive; TDP1 cell CPT: inconclusive; IL1B secr inh: inactive

Results for C/C(=N\Nc1nc(C(=O)O)cs1)c1ccccc1 ?
12-LOX inh: inactive; TDP1 cell noCPT: inactive; HT1080 IDH1KD tx: inactive; HT1080-NT tox: inactive; TDP1 cell CPT: inactive; IL1B secr inh: inactive

What do the screens show for `Cc1cnc(C2OCCO2)c2cccc(N)c12`?
12-LOX inh: inactive; TDP1 cell noCPT: 8.2µM; HT1080 IDH1KD tx: inactive; HT1080-NT tox: inactive; TDP1 cell CPT: inconclusive; IL1B secr inh: inactive

Results for FC(F)C(F)(F)Oc1cccc(Nc2nccn3c(-c4cccc5cccnc45)cnc23)c1 ?
12-LOX inh: inconclusive; TDP1 cell noCPT: 23µM; HT1080 IDH1KD tx: inconclusive; HT1080-NT tox: inactive; TDP1 cell CPT: 26µM; IL1B secr inh: inactive
